For 27 molecules, AC50 and outcome results are on record in PubChem BioAssay (EPA / NIEHS).

Values joined by “and” are separate entries in the source; they are usually repeats but may differ in a detail not shown here. Identical values can stand only once. Records with an inconclusive call do not appear. Active and inactive are the calls of the source. How the source made its calls, unless noted: active means hit-call score of the fitted dose curve at least 0.9, where 1 is the maximum; inconclusive means response in the unintended direction; inactive means score below 0.9.

Sequence of Glutamate receptor ionotropic, kainate 1 (Rattus norvegicus) (P22756 whole entry, looked up): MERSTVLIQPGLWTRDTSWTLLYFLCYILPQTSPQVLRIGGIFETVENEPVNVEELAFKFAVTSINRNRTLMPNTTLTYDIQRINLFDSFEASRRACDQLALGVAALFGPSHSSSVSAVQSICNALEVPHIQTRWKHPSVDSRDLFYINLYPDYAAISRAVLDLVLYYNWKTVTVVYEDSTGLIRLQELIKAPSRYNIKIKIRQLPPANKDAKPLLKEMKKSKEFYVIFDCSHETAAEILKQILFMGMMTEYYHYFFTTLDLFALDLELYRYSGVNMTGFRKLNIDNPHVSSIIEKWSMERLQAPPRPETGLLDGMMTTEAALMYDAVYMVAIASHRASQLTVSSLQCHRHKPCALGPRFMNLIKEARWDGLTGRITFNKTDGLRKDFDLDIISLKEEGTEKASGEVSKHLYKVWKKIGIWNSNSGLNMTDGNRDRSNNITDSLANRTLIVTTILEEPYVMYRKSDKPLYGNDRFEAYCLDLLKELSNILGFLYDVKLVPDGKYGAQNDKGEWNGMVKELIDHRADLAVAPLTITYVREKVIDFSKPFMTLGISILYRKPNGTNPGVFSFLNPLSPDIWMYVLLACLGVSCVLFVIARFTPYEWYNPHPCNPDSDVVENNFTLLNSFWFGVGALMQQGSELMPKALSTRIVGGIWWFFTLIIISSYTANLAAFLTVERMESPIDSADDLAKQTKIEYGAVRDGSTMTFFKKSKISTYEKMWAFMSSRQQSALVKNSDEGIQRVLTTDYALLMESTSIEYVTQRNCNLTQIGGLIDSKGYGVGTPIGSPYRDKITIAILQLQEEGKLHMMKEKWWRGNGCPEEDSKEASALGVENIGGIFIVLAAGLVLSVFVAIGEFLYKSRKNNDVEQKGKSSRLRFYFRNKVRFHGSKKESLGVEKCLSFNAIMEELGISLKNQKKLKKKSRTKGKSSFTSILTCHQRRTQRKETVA
Sequence of rat Peripheral-type Benzodiazepine Receptor (PBR), Tspo (gene 24230) (P16257 whole entry, looked up): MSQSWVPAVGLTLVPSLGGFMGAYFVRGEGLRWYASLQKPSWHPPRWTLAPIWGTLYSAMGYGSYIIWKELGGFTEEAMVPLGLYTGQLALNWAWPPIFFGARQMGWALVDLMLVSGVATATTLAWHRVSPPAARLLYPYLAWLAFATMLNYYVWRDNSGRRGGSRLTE
Sequence of Voltage-gated inwardly rectifying potassium channel KCNH2 (Homo sapiens) (Q12809 whole entry, looked up): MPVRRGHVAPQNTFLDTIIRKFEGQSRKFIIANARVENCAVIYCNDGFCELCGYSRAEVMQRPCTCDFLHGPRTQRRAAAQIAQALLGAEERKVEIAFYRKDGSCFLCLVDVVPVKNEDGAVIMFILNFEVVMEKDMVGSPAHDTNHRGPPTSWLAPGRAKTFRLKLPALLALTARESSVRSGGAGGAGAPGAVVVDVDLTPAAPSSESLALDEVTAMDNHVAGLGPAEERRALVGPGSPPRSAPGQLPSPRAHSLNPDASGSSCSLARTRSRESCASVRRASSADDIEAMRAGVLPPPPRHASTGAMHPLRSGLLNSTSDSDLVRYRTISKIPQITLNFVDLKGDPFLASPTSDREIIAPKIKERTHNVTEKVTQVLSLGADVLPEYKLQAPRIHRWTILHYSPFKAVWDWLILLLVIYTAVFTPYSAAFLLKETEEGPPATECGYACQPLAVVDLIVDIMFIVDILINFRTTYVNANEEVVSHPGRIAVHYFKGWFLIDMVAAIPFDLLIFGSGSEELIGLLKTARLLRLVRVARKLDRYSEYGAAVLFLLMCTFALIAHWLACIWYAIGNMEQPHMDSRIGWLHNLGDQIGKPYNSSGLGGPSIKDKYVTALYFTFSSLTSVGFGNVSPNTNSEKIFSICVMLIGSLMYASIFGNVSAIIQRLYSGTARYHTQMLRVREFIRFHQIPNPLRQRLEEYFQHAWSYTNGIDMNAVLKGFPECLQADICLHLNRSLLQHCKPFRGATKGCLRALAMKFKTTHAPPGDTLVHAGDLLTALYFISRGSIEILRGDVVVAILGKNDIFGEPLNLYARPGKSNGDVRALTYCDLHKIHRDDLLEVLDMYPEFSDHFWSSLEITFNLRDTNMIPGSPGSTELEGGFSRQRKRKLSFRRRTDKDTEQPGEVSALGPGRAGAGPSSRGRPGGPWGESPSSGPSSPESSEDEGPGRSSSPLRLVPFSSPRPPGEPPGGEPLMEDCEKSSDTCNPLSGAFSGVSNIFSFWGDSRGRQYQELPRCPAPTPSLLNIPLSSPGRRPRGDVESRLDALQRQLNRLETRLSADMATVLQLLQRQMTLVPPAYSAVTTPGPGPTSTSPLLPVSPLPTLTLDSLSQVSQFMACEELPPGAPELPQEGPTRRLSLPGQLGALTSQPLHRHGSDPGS

One experiment concerns the target Voltage-gated inwardly rectifying potassium channel KCNH2 (Homo sapiens) (UniProt Q12809). The experiment is described as follows: NVS_IC_hKhERGCh: NovaScreen (NVS) Ion Channel Assay for human Potassium Channel ERG (KhERGCh) (AID 2283333). The procedure, abridged: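 Membranes from CHO cells expressing human ERG; displacement of radioligand measured by filtration and scintillation after 0.75 h. Single-concentration duplicate screen at 25 uM, then concentration-response for actives; DMSO baseline.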
As to `CCCCCCCCCCCC[N+](C)(C)C`, the half-maximal activity concentration (AC50) was 10.2 µM (active).
Same read-out and setting: the result for `COc1ccc2cc(S(=O)(=O)N[C@H](CC(=O)N[C@H](Cc3ccc(CN4[C@H](C)CCC[C@@H]4C)cc3)C(=O)N(C)C(C)C)c3ccc4c(c3)OCO4)ccc2c1` reads 1.21 µM (active); that for `Cc1cc(F)ccc1-c1cc(N2CC[C@@H](O)[C@H]2CO)ncc1N(C)C(=O)C(C)(C)c1cc(C(F)(F)F)cc(C(F)(F)F)c1`, 7.95 µM (active).
Still for that read-out and setting: the result for `CN(C)C(=O)C1(N2CCCCC2)CCN(CC[C@@]2(c3ccc(Cl)c(Cl)c3)CN(C(=O)c3ccccc3)CCO2)CC1` reads 8.74 µM (active); that for `COc1cc(C(=O)NC2CCN(C)CC2)ccc1Nc1ncc2c(n1)N(C1CCCC1)CC(F)(F)C(=O)N2C`, 5.1 µM (active).
Same read-out and setting: the result for `CCN(CC)C(=O)c1cc(S(=O)(=O)Cc2ccccc2)c(N2CCC(c3ccccc3)CC2)cc1N(CC)CCN(C)C` reads 6.17 µM (active).
Take `NCc1cccc(C2CCN(C(=O)c3ccc(C#Cc4ccccc4F)o3)CC2)c1`: the AC50 is 6.03 µM (active).
On the same count and under the same terms, the result for `CN(C)c1ccc(C(=C2C=CC(=[N+](C)C)C=C2)c2ccc(N(C)C)cc2)cc1` reads 5.33 µM (active).
For the molecule `CCCCCCCCN(C)CCCCCCCC`, the molecule was called inactive.
As for `CCOC(=O)O[C@H](C)OC(=O)c1ccc2c(c1)cc(C(=O)NC1CCN(C(C)C)CC1)n2Cc1cc(-c2ccc(Cl)s2)on1`, the AC50 is 0.925 µM (active).

The target in the next experiment is Glutamate receptor ionotropic, kainate 1 (Rattus norvegicus) (UniProt P22756). The experiment is described as follows: NVS_IC_rKAR: NovaScreen (NVS) Ion Channel Assay for rat Kainic Acid Receptors (KAR) (AID 2283334; active means hit-call score of the fitted dose curve at least 0.9, where 1 is the maximum; inactive means score below 0.9). In outline:
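Rat forebrain membrane preparation incubated 1 h with radioligand and test chemical; bound signal read by filtration and scintillation. Single-concentration screen at 25 uM, then concentration series to 50 uM maximum.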
In the case of `CCCC(=O)OCCC(C)C`, the molecule was called inactive.
Same read-out and setting: the result for `O=c1[nH]sc2ccccc12` reads “inactive”.
With `CCCCCCCCN(C)CCCCCCCC`, the molecule was called inactive.

The target of a further experiment is rat Peripheral-type Benzodiazepine Receptor (PBR), Tspo (gene 24230) (UniProt P16257). The experiment in a line: NVS_MP_rPBR: NovaScreen (NVS) Membrane Protein Assay for rat Peripheral-type Benzodiazepine Receptor (PBR) (AID 2283335). In outline:
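Single-concentration duplicate screening at 25 uM preceded concentration-series retesting of actives. Binding of a specific radioligand to rat kidney membrane PBR was read by filtration radiodetection after 1 h, with plate-wise positive and negative controls.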
Turning to `Cc1oc2c(NC(=O)c3c(Cl)cccc3Cl)cccc2c1C(C)(C)O`, the half-maximal activity concentration (AC50) was 2.5 µM (active).
On the same count and under the same terms, the result for `CC(C)(O)c1ccc(CNC(=O)c2cccnc2Oc2ccc3nonc3c2)cc1` reads 7.64 µM (active).
On to `NC(=O)c1nc(-c2cccc(-c3cc(F)ccc3OCC(F)(F)C(F)(F)F)c2)n[nH]1`, for which the AC50 is 5.7 µM (active).
Still for that read-out and setting: the result for `Cc1ccc2oc(CN(Cc3ccccc3)C(=O)Nc3c(F)cc(F)cc3F)c(-c3ccc(Cl)cc3)c2c1` reads 4.2 µM (active); that for `CN(C[C@@H](CC[N+]12CCC(C3CCCCC3)(CC1)CC2)c1ccc(Cl)c(Cl)c1)C(=O)c1cc(C(F)(F)F)cc(C(F)(F)F)c1`, 2.4 µM (active).
Consider `NCc1cccc(C2CCN(C(=O)c3ccc(C#Cc4ccccc4F)o3)CC2)c1`, for which the call was inactive.
Consider `OC12N=C(c3ccccc3)SC1Cc1cc(Cl)ccc12` (stereo not given), for which the AC50 is 6.16 µM (active).
The same measure, in the same setting: the result for `CC[C@H](NC(=O)c1cc(F)ccc1NS(=O)(=O)c1cccc2cccnc12)c1ccccc1` reads 0.0869 µM (active).
As for `Cc1c2ccccc2c(C)c2c1ccc1ccccc12`, the half-maximal activity concentration (AC50) was 1.69 µM (active).
For `CC/C(=C(/CC)c1ccc(O)cc1)c1ccc(O)cc1`, the concentration at half-maximal activity (AC50) was 20.8 µM (active) and 25 µM (active) and 1.49 µM (active).
On the same count and under the same terms, the result for `CN(C)c1ccc(C(=C2C=CC(=[N+](C)C)C=C2)c2ccc(N(C)C)cc2)cc1` reads 5.36 µM (active).
For `O=C1c2ccccc2C(=O)N1CCc1noc(-c2ccc(CN3CCCCCC3)s2)n1`, the outcome was inactive.
Take `CCN(Cc1cccnc1)C(=O)c1cccc(Cl)c1[C@]1(C)C(=O)N(Cc2ccc(OC)cc2OC)c2ccc(Cl)cc21`: the AC50 is 1.69 µM (active).
The same measure, in the same setting: the result for `CCCCOC(=O)c1ccc(O)cc1` reads 3 µM (active) and 25 µM (active).
Regarding `O=c1c(-c2ccc(O)cc2)coc2cc(O)cc(O)c12`, the outcome was inactive.
Consider `CCCCOC(=O)CC(CC(=O)OCCCC)(OC(C)=O)C(=O)OCCCC`, for which the molecule was classed as inactive.
For `CCCCCCCCOC(=O)c1cc(O)c(O)c(O)c1`, the AC50 is 2.82 µM (active).
